# Data from the supplement of paper PMC4466140.
# How the values were obtained:
# Test in all cases: SPOT peptide array binding signal intensity (averaged, normalized) (arbitrary units (background-subtracted, floor 0; scale differs between SH3 domains)); higher = stronger binding of the SH3 domain to the peptide
# AgAbp1 = target: AgAbp1
# Outline: (§1)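 Four yeast species supplied the SH3 domains, which were expressed as GST fusions in E. coli BL21(DE3) and purified on glutathione Sepharose. Incubation with cellulose membranes carrying synthetic 15-mer peptides, cysteines exchanged for serines, ran overnight at 4°C at 10 μg/ml in TBS-based blocking buffer. Binding signal is reported as normalized, background-subtracted spot intensity averaged over replicates, in arbitrary units not shared between domains.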
# AgBbc1 = target: AgBbc1
# Outline: as §1
# AgBem1-D1 = target: AgBem1-D1
# Outline: as §1
# AgBzz1-D1 = target: AgBzz1-D1
# Outline: as §1
# AgBzz1-D2 = target: AgBzz1-D2
# Outline: as §1
# AgCyk3 = target: AgCyk3
# Outline: as §1
# AgFus1 = target: AgFus1
# Outline: as §1
# AgHof1 = target: AgHof1
# Outline: as §1
# AgHse1 = target: AgHse1
# Outline: as §1
# AgLsb1 = target: AgLsb1
# Outline: as §1
# AgLsb4 = target: AgLsb4
# Outline: as §1
# AgMyo5 = target: AgMyo5
# Outline: as §1
# AgNbp2 = target: AgNbp2
# Outline: as §1
# AgRvs167 = target: AgRvs167
# Outline: as §1
# AgSho1 = target: AgSho1
# Outline: as §1
# AgSla1-D1-D2 = target: AgSla1-D1-D2
# Outline: as §1
# AgSla1-D3 = target: AgSla1-D3
# Outline: as §1
# CaAbp1-D1 = target: CaAbp1-D1
# Outline: as §1
# CaAbp1-D2 = target: CaAbp1-D2
# Outline: as §1
# CaBbc1 = target: CaBbc1
# Outline: as §1
# CaBem1-D1 = target: CaBem1-D1
# Outline: as §1
# CaBzz1-D1 = target: CaBzz1-D1
# Outline: as §1
# CaBzz1-D2 = target: CaBzz1-D2
# Outline: as §1
# CaCyk3 = target: CaCyk3
# Outline: as §1
# CaFus1 = target: CaFus1
# Outline: as §1
# CaHof1 = target: CaHof1
# Outline: as §1
# CaHse1 = target: CaHse1
# Outline: as §1
# CaLsb1 = target: CaLsb1
# Outline: as §1
# CaLsb4 = target: CaLsb4
# Outline: as §1
# CaMyo5 = target: CaMyo5
# Outline: as §1
# CaNbp2 = target: CaNbp2
# Outline: as §1
# CaRvs167 = target: CaRvs167
# Outline: as §1
# CaRvs167-3 = target: CaRvs167-3
# Outline: as §1
# CaSho1 = target: CaSho1
# Outline: as §1
# CaSla1-D1-D2 = target: CaSla1-D1-D2
# Outline: as §1
# CaSla1-D3 = target: CaSla1-D3
# Outline: as §1
# ScAbp1 = target: ScAbp1
# Outline: as §1
# ScBbc1 = target: ScBbc1
# Outline: as §1
# ScBem1-D1 = target: ScBem1-D1
# Outline: as §1
# ScBzz1-D1 = target: ScBzz1-D1
# Outline: as §1
# ScBzz1-D2 = target: ScBzz1-D2
# Outline: as §1
# ScCyk3 = target: ScCyk3
# Outline: as §1
# ScFus1 = target: ScFus1
# Outline: as §1
# ScHof1 = target: ScHof1
# Outline: as §1
# ScHse1 = target: ScHse1
# Outline: as §1
# ScLsb1 = target: ScLsb1
# Outline: as §1
# ScLsb2 = target: ScLsb2
# Outline: as §1
# ScLsb3 = target: ScLsb3
# Outline: as §1
# ScLsb4 = target: ScLsb4
# Outline: as §1
# ScMyo3 = target: ScMyo3
# Outline: as §1
# ScMyo5 = target: ScMyo5
# Outline: as §1
# ScNbp2 = target: ScNbp2
# Outline: as §1
# ScPex13 = target: ScPex13
# Outline: as §1
# ScRvs167 = target: ScRvs167
# Outline: as §1
# ScSho1 = target: ScSho1
# Outline: as §1
# ScSla1-D1-D2 = target: ScSla1-D1-D2
# Outline: as §1
# ScSla1-D3 = target: ScSla1-D3
# Outline: as §1
# SpAbp1-D1 = target: SpAbp1-D1
# Outline: as §1
# SpBbc1 = target: SpBbc1
# Outline: as §1
# SpBzz1-D1 = target: SpBzz1-D1
# Outline: as §1
# SpBzz1-D2 = target: SpBzz1-D2
# Outline: as §1
# SpCyk3 = target: SpCyk3
# Outline: as §1
# SpHof1 = target: SpHof1
# Outline: as §1
# SpHof1-2 = target: SpHof1-2
# Outline: as §1
# SpHof1-3 = target: SpHof1-3
# Outline: as §1
# SpHse1 = target: SpHse1
# Outline: as §1
# SpLsb1 = target: SpLsb1
# Outline: as §1
# SpLsb4 = target: SpLsb4
# Outline: as §1
# SpMyo1 = target: SpMyo1
# Outline: as §1
# SpNbp2 = target: SpNbp2
# Outline: as §1
# SpPex13 = target: SpPex13
# Outline: as §1
# SpRvs167 = target: SpRvs167
# Outline: as §1
# SpSla1-D1-D2 = target: SpSla1-D1-D2
# Outline: as §1
# SpSla1-D3 = target: SpSla1-D3
# Outline: as §1
binder,measurement,setting,value
FSRRQSMDIPSKNRN,SPOT peptide array binding signal intensity,AgAbp1,114
same,SPOT peptide array binding signal intensity,AgBbc1,69.8
same,SPOT peptide array binding signal intensity,AgBem1-D1,557
same,SPOT peptide array binding signal intensity,AgBzz1-D1,33
same,SPOT peptide array binding signal intensity,AgBzz1-D2,78.5
same,SPOT peptide array binding signal intensity,AgCyk3,3
same,SPOT peptide array binding signal intensity,AgFus1,248
same,SPOT peptide array binding signal intensity,AgHof1,67.5
same,SPOT peptide array binding signal intensity,AgHse1,550
same,SPOT peptide array binding signal intensity,AgLsb1,15
same,SPOT peptide array binding signal intensity,AgLsb4,24
same,SPOT peptide array binding signal intensity,AgMyo5,16
same,SPOT peptide array binding signal intensity,AgNbp2,660
same,SPOT peptide array binding signal intensity,AgRvs167,4.17
same,SPOT peptide array binding signal intensity,AgSho1,115
same,SPOT peptide array binding signal intensity,AgSla1-D1-D2,54
same,SPOT peptide array binding signal intensity,AgSla1-D3,11
same,SPOT peptide array binding signal intensity,CaAbp1-D1,266
same,SPOT peptide array binding signal intensity,CaAbp1-D2,313
same,SPOT peptide array binding signal intensity,CaBbc1,384
same,SPOT peptide array binding signal intensity,CaBem1-D1,686
same,SPOT peptide array binding signal intensity,CaBzz1-D1,475
same,SPOT peptide array binding signal intensity,CaBzz1-D2,308
same,SPOT peptide array binding signal intensity,CaCyk3,25
same,SPOT peptide array binding signal intensity,CaFus1,602
same,SPOT peptide array binding signal intensity,CaHof1,0.5
same,SPOT peptide array binding signal intensity,CaHse1,225
same,SPOT peptide array binding signal intensity,CaLsb1,4
same,SPOT peptide array binding signal intensity,CaLsb4,412
same,SPOT peptide array binding signal intensity,CaMyo5,47.8
same,SPOT peptide array binding signal intensity,CaNbp2,1460
same,SPOT peptide array binding signal intensity,CaRvs167,96.7
same,SPOT peptide array binding signal intensity,CaRvs167-3,1.75
same,SPOT peptide array binding signal intensity,CaSho1,691
same,SPOT peptide array binding signal intensity,CaSla1-D1-D2,982
same,SPOT peptide array binding signal intensity,CaSla1-D3,552
same,SPOT peptide array binding signal intensity,ScAbp1,74
same,SPOT peptide array binding signal intensity,ScBbc1,34
same,SPOT peptide array binding signal intensity,ScBem1-D1,88.5
same,SPOT peptide array binding signal intensity,ScBzz1-D1,48
same,SPOT peptide array binding signal intensity,ScBzz1-D2,102
same,SPOT peptide array binding signal intensity,ScCyk3,8.5
same,SPOT peptide array binding signal intensity,ScFus1,405
same,SPOT peptide array binding signal intensity,ScHof1,2
same,SPOT peptide array binding signal intensity,ScHse1,566
same,SPOT peptide array binding signal intensity,ScLsb1,56.8
same,SPOT peptide array binding signal intensity,ScLsb2,1
same,SPOT peptide array binding signal intensity,ScLsb3,350
same,SPOT peptide array binding signal intensity,ScLsb4,126
same,SPOT peptide array binding signal intensity,ScMyo3,41.5
same,SPOT peptide array binding signal intensity,ScMyo5,13
same,SPOT peptide array binding signal intensity,ScNbp2,846
same,SPOT peptide array binding signal intensity,ScPex13,586
same,SPOT peptide array binding signal intensity,ScRvs167,70.5
same,SPOT peptide array binding signal intensity,ScSho1,458
same,SPOT peptide array binding signal intensity,ScSla1-D1-D2,1260
same,SPOT peptide array binding signal intensity,ScSla1-D3,851
same,SPOT peptide array binding signal intensity,SpAbp1-D1,118
same,SPOT peptide array binding signal intensity,SpBbc1,17
same,SPOT peptide array binding signal intensity,SpBzz1-D1,573
same,SPOT peptide array binding signal intensity,SpBzz1-D2,16.8
same,SPOT peptide array binding signal intensity,SpCyk3,4
same,SPOT peptide array binding signal intensity,SpHof1,43.8
same,SPOT peptide array binding signal intensity,SpHof1-2,98
same,SPOT peptide array binding signal intensity,SpHof1-3,193
same,SPOT peptide array binding signal intensity,SpHse1,784
same,SPOT peptide array binding signal intensity,SpLsb1,15
same,SPOT peptide array binding signal intensity,SpLsb4,290
same,SPOT peptide array binding signal intensity,SpMyo1,32.5
same,SPOT peptide array binding signal intensity,SpNbp2,400
same,SPOT peptide array binding signal intensity,SpPex13,157
same,SPOT peptide array binding signal intensity,SpRvs167,34.5
same,SPOT peptide array binding signal intensity,SpSla1-D1-D2,30.5
same,SPOT peptide array binding signal intensity,SpSla1-D3,279
NNQRRKPLLLNIGDH,SPOT peptide array binding signal intensity,AgAbp1,108
same,SPOT peptide array binding signal intensity,AgBbc1,≤ 0
same,SPOT peptide array binding signal intensity,AgBem1-D1,≤ 0
same,SPOT peptide array binding signal intensity,AgBzz1-D1,≤ 0
same,SPOT peptide array binding signal intensity,AgBzz1-D2,54
same,SPOT peptide array binding signal intensity,AgCyk3,0.5
same,SPOT peptide array binding signal intensity,AgFus1,305
same,SPOT peptide array binding signal intensity,AgHof1,6
same,SPOT peptide array binding signal intensity,AgHse1,1660
same,SPOT peptide array binding signal intensity,AgLsb1,≤ 0
same,SPOT peptide array binding signal intensity,AgLsb4,≤ 0
same,SPOT peptide array binding signal intensity,AgMyo5,1
same,SPOT peptide array binding signal intensity,AgNbp2,68.5
same,SPOT peptide array binding signal intensity,AgRvs167,5.67
same,SPOT peptide array binding signal intensity,AgSho1,24.5
same,SPOT peptide array binding signal intensity,AgSla1-D1-D2,175
same,SPOT peptide array binding signal intensity,AgSla1-D3,5.5
same,SPOT peptide array binding signal intensity,CaAbp1-D1,330
same,SPOT peptide array binding signal intensity,CaAbp1-D2,458
same,SPOT peptide array binding signal intensity,CaBbc1,≤ 0
same,SPOT peptide array binding signal intensity,CaBem1-D1,≤ 0
same,SPOT peptide array binding signal intensity,CaBzz1-D1,≤ 0
same,SPOT peptide array binding signal intensity,CaBzz1-D2,≤ 0
same,SPOT peptide array binding signal intensity,CaCyk3,1.5
same,SPOT peptide array binding signal intensity,CaFus1,1030
same,SPOT peptide array binding signal intensity,CaHof1,≤ 0
same,SPOT peptide array binding signal intensity,CaHse1,21
same,SPOT peptide array binding signal intensity,CaLsb1,0.5
same,SPOT peptide array binding signal intensity,CaLsb4,≤ 0
same,SPOT peptide array binding signal intensity,CaMyo5,≤ 0
same,SPOT peptide array binding signal intensity,CaNbp2,528
same,SPOT peptide array binding signal intensity,CaRvs167,12
same,SPOT peptide array binding signal intensity,CaRvs167-3,35.8
same,SPOT peptide array binding signal intensity,CaSho1,420
same,SPOT peptide array binding signal intensity,CaSla1-D1-D2,≤ 0
same,SPOT peptide array binding signal intensity,CaSla1-D3,2.25
same,SPOT peptide array binding signal intensity,ScAbp1,442
same,SPOT peptide array binding signal intensity,ScBbc1,≤ 0
same,SPOT peptide array binding signal intensity,ScBem1-D1,3
same,SPOT peptide array binding signal intensity,ScBzz1-D1,16.5
same,SPOT peptide array binding signal intensity,ScBzz1-D2,≤ 0
same,SPOT peptide array binding signal intensity,ScCyk3,33
same,SPOT peptide array binding signal intensity,ScFus1,272
same,SPOT peptide array binding signal intensity,ScHof1,0.5
same,SPOT peptide array binding signal intensity,ScHse1,1820
same,SPOT peptide array binding signal intensity,ScLsb1,≤ 0
same,SPOT peptide array binding signal intensity,ScLsb2,≤ 0
same,SPOT peptide array binding signal intensity,ScLsb3,68
same,SPOT peptide array binding signal intensity,ScLsb4,≤ 0
same,SPOT peptide array binding signal intensity,ScMyo3,≤ 0
same,SPOT peptide array binding signal intensity,ScMyo5,≤ 0
same,SPOT peptide array binding signal intensity,ScNbp2,112
same,SPOT peptide array binding signal intensity,ScPex13,≤ 0
same,SPOT peptide array binding signal intensity,ScRvs167,4.33
same,SPOT peptide array binding signal intensity,ScSho1,676
same,SPOT peptide array binding signal intensity,ScSla1-D1-D2,37
same,SPOT peptide array binding signal intensity,ScSla1-D3,≤ 0
same,SPOT peptide array binding signal intensity,SpAbp1-D1,384
same,SPOT peptide array binding signal intensity,SpBbc1,0.5
same,SPOT peptide array binding signal intensity,SpBzz1-D1,136
